Laboratory results taken from PubChem BioAssay (NCATS).
Results filed as inconclusive are left out. A call without a number means that no potency is given here. Active and inactive are the calls of the source. The call rests on the fitted dose curve; in most records, active means well fitted inhibition curve with a large enough effect; inconclusive means small, poorly fitted or top-dose-only effect; inactive means no such curve, though single readings can be large or run the other way.
Potency means the concentration at half of the fitted maximal effect.

Assay: P-glycoprotein substrates identified in KB-3-1 adenocarcinoma cell line, qHTS therapeutic library screen (AID 1346986); further: nearly all actives have a fitted effect of over 60% in size;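 further: potency is for cytotoxicity meaning loss of cell viability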
Settings: KB-3-1 parental cells viability, CellTiter-Glo, 72 h; series mostly up to 44.5 µM
Outline: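 Dose-response cytotoxicity, KB-3-1 vs P-gp-high KB-8-5-11, no colchicine in assay medium. Read: CellTiter-Glo at 72 h.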
In the case of `Cn1c(=O)c(-c2c(Cl)cccc2Cl)cc2cnc(Nc3cccc(C(=O)O)c3)nc21`, the Potency is reported as “inactive”.
For `O=C1NC(=O)C(c2cnc3ccccn23)=C1c1cn2c3c(cccc13)CN(C(=O)N1CCOCC1)CC2`, the Potency was 5.8 µM (active).
In the case of `CC(=O)NCCC(=O)N[C@@H](CCC(N)=O)C(=O)N[C@@H](CO)C(=O)N[C@@H](CCC(N)=O)C(=O)N[C@@H](CCC(N)=O)C(=O)N[C@H](C(=O)N[C@@H](Cc1ccccc1)C(=O)N[C@]1(C)CCCCCCC=CCCC[C@@](C)(C(=O)N[C@@H](CCC(N)=O)C(=O)N[C@@H](CC(N)=O)C(N)=O)NC(=O)[C@H](CC(C)C)NC(=O)[C@H](CC(C)C)NC(=O)[C@@H](CCCNC(=N)N)NC(=O)[C@H](Cc2c[nH]c3ccccc23)NC(=O)[C@H](CC(C)C)NC(=O)[C@H](CC(N)=O)NC1=O)[C@H](C)O`, the Potency is reported as “inactive”.
In the case of `C[C@@]1(c2cc(-c3cncnc3)c(F)cc2F)CCSC(N)=N1`, the Potency is reported as “inactive”.
In the case of `Nc1[nH]nc2nnc(-c3c(-c4ccccc4)nn4ccccc34)cc12`, the Potency is reported as “inactive”.
In the case of `CC1C(=O)OC2C(O)C34C5CC(C(C)(C)C)C36C(OC(=O)C6O)OC4(C(=O)O5)C12O` (configuration not stated), the Potency is reported as “inactive”.
For `CCCCC(C)(C)[C@H](O)C=C[C@H]1[C@H](O)CC(=O)[C@H]1CC=CCCCC(=O)O`, the Potency was “inactive”.
With `CC1(COc2ccc3c(c2)ncn3-c2ccc3cccc(N4CCC(N)CC4)c3n2)COC1` the Potency was 10.3 µM (active).
In the case of `O=C(NCCCCN1CCOCC1)c1cc2ccccc2o1`, the Potency is reported as “inactive”.
With `CC(=O)O[C@]1(C(C)=O)CC[C@H]2[C@@H]3C=C(Cl)C4=CC(=O)[C@@H]5C[C@H]5[C@]4(C)[C@@H]3CC[C@@]21C` the Potency was “inactive”.
For `CC(C)Oc1cc(Nc2nc(N[C@@H](C)c3ccc(F)cn3)ncc2Cl)[nH]n1`, the Potency was 10.3 µM (active).
In the case of `CCOC(=O)N1CCN([N+]([O-])=NOc2cc(ON=[N+]([O-])N3CCN(C(=O)OCC)CC3)c([N+](=O)[O-])cc2[N+](=O)[O-])CC1`, the Potency is reported as “inactive”.
